Experimental data from PubChem BioAssay (Tox21).
Records with an inconclusive call do not appear. Entries that show only a call come without a potency. More than one record can exist for a structure, and the calls need not agree. Calls of active or inactive are those of the source. Unless noted, the call rests on the fitted dose curve.

Columns and labels:
[1] = Nuclear factor erythroid 2-related factor 2/antioxidant responsive element (Nrf2/ARE) small molecule agonists: luciferase reporter gene qHTS assay in human keratinocytes (AID 1919969); further: nearly all actives have a fitted effect of over 35% in size; further: potency means the concentration at half of the fitted maximal effect
[2] = biological target: KiSS-1 receptor (Homo sapiens) (UniProt Q969F8); experiment: Human kisspeptin (KISS1R) small molecule agonists, calcium flux assay in KISS1R-HEK293 cells (AID 1920064; active means well fitted activation curve with a large enough effect in the repeat runs)
Chain of KiSS-1 receptor (Homo sapiens) (Q969F8 whole entry, looked up): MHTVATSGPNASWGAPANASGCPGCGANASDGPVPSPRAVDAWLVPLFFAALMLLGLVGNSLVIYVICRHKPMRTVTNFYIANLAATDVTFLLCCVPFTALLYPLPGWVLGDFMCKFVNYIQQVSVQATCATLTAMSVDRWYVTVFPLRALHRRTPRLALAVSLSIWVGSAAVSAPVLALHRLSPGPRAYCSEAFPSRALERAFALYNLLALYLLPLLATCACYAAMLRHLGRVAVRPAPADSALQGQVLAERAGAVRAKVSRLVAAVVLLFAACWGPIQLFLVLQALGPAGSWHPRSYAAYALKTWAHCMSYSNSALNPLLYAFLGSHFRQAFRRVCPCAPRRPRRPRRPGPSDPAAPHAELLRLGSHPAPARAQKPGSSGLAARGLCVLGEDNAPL
How it was run: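 Agonist activity is monitored as intracellular calcium rise in engineered HEK293 cells carrying human KISS1R. Cells are dye-loaded for 1 h at 37 C before compound addition, and fluorescence is recorded for 3 min.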

[3] = G protein-coupled receptor (GPCR) small molecule agonists, calcium flux assay: HEK293 wild type cell line counter screen (AID 1920065)
How it was run: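 Seed cells, incubate 18 h (37 C, 5% CO2); add calcium dye, 1 h at 37 C; pin-transfer compounds, ATP control or DMSO; read fluorescence 480/540 nm each second for 3 min.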

[4] = p53 small molecule agonists, cell-based qHTS assay with human liver microsomes (AID 1963577);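 further: p53 response element beta-lactamase reporter cells with liver microsomes plus NADPH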
How it was run: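 16 h, 37 C exposure of p53RE-bla cells to compounds with human liver microsomes and NADPH (0.5 mg/mL final each); detection via LiveBLAzer mixture, 2 h dark at room temperature.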

[5] = p53 small molecule agonists, cell-based qHTS assay with human liver microsomes: qHTS cell viability counter screen (AID 1963579); further: nearly all actives have a fitted effect of over 45% in size
How it was run: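 In this multiplexed counter screen, the reporter plates were subsequently treated with CellTiter-Glo so that cell viability, reflected by luminescence, could be recorded for p53RE-bla cells dosed 16 h with compounds under microsomal activation (HLM and NADPH).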

[6] = p53 small molecule agonists, cell-based qHTS assay with rat liver microsomes: qHTS cell viability counter screen (AID 1963580); further: nearly all actives have a fitted effect of over 45% in size; further: potency means the concentration at half of the fitted maximal effect
How it was run: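 Cytotoxicity counter screen: intracellular ATP read by CellTiter-Glo luminescence in the p53 reporter wells. HCT-116 p53RE-bla cells were treated for 16 h at 37 C alongside rat liver microsomes and NADPH, each 0.5 mg/mL final.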

[7] = p53 small molecule agonists, cell-based qHTS assay: qHTS cell viability counter screen (AID 1963581); further: nearly all actives have a fitted effect of over 45% in size
How it was run: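 Viability was counter-screened in parallel with the p53 agonist reporter by measuring intracellular ATP luminescence in the same HCT-116 p53RE-bla wells after 16 h compound treatment at 37 C.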

[8] = p53 small molecule agonists, cell-based qHTS assay (AID 1963582; active means well fitted activation curve with a large enough effect in the signal ratio in the repeat runs, not every such curve was filed as active; the % refers to the signal ratio)
How it was run: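 Cells carrying a p53-responsive bla reporter are treated with test compounds for 16 h at 37 C; beta-lactamase activity is then detected with LiveBLAzer B/G FRET substrate after 2 h at room temperature.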

[9] = biological target: 5-hydroxytryptamine receptor 2A (Homo sapiens) (UniProt P28223); experiment: 5-hydroxytryptamine receptor 2A (HTR2A) small molecule antagonists, cell-based qHTS assay (AID 1963586); further: nearly all actives have a fitted effect of over 45% in size
Chain of 5-hydroxytryptamine receptor 2A (Homo sapiens) (P28223 whole entry, looked up): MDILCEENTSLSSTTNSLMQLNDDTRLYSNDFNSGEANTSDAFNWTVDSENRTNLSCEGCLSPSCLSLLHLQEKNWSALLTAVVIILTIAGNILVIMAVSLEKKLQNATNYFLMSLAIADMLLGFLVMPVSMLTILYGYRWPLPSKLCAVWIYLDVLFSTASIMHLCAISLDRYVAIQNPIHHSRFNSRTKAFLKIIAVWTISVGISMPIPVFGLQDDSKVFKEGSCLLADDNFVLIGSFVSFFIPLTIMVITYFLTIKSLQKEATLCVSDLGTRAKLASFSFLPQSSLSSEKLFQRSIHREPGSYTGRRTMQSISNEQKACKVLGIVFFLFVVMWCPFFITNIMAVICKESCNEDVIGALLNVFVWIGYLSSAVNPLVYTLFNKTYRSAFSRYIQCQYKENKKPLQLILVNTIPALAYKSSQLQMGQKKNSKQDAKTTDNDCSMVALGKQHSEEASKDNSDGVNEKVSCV
How it was run: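 CHO cells stably expressing human HTR2A were plated for 18 h at 37 C, then loaded with calcium dye for 1 h. Compounds were preincubated 5 min at room temperature before DOI (4 nM solution) was added. Kinetic fluorescence was read for 3 min.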

[10] = biological target: Muscarinic acetylcholine receptor M1 (Homo sapiens) (UniProt P11229); experiment: Cholinergic receptor muscarinic 1 (CHRM1) small molecule antagonists, cell-based qHTS assay (AID 1963588); further: nearly all actives have a fitted effect of over 40% in size; further: potency means the concentration at half of the fitted maximal effect
Chain of Muscarinic acetylcholine receptor M1 (Homo sapiens) (P11229 whole entry, looked up): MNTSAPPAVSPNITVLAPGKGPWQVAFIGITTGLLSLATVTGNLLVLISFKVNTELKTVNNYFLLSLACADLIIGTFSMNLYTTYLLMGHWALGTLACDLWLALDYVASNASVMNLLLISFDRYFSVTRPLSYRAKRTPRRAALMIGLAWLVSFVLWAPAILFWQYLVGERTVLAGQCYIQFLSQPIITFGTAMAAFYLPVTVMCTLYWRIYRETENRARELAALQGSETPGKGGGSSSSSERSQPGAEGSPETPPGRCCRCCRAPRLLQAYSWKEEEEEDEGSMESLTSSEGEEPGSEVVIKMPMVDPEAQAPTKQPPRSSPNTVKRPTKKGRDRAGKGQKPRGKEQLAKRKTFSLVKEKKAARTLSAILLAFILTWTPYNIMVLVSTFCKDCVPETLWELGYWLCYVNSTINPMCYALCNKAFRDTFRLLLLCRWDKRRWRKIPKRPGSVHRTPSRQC
How it was run: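 Compounds were tested at 15 concentrations in three independent runs. Dye-loaded CHRM1-CHO cells were exposed 5 min at room temperature before stimulation by acetylcholine added at 50nM. Intracellular calcium was read kinetically on FDSS for 3 min.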

[11] = cAMP Responsive Elements (CRE) small molecule agonists, cell-based qHTS assay (AID 1963590); further: potency means the concentration at half of the fitted maximal effect
How it was run: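 Cells carrying a CRE-driven beta-lactamase reporter (HEK 293T) are seeded, incubated overnight (18 h), and treated with test compounds for 3 h at 37 C; reporter activity is then detected with a FRET substrate after 2 h at room temperature.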

[12] = cAMP Responsive Elements (CRE) small molecule antagonists, cell-based qHTS assay (AID 1963591; active means well fitted inhibition curve with a large enough effect in the signal ratio in the repeat runs, not every such curve was filed as active; the % refers to the signal ratio; further: potency means the concentration at half of the fitted maximal effect)
How it was run: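 Cells (CRE-bla HEK 293T, DMEM with 10% dialyzed FBS and 25 mM HEPES) are seeded and incubated 18 h. Compounds are added with NKH477 agonist at 0.25 uM final for 3 h, then FRET substrate for 2 h.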

[13] = biological target: Beta-2 adrenergic receptor (Homo sapiens) (UniProt P07550); experiment: Adrenergic beta2 receptor (ADRB2) small molecule antagonists, cell-based qHTS assay (AID 1963592); further: nearly all actives have a fitted effect of over 50% in size; further: potency means the concentration at half of the fitted maximal effect
Chain of Beta-2 adrenergic receptor (Homo sapiens) (P07550 whole entry, looked up): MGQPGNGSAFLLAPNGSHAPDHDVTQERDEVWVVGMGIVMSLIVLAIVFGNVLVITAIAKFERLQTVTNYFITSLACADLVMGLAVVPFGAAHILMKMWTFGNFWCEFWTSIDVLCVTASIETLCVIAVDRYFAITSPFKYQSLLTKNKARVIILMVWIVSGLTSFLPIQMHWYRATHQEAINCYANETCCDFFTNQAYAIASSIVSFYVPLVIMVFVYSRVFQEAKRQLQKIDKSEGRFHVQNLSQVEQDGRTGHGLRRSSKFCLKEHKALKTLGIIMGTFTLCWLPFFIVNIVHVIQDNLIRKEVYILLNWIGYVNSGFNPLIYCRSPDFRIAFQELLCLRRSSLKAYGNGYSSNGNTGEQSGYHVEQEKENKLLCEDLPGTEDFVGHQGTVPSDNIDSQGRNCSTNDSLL
How it was run: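 Assay format: CHO-ADRB2 cells, 18-20hr seeding at 37C/5% CO2, then compound plus 1nM isoproterenol agonist mix for 0.5hr RT. Homogeneous time-resolved fluorescence cAMP detection after 1hr, expressed as 665/615 nm ratio.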

[14] = p53 small molecule agonists, cell-based qHTS assay with rat liver microsomes (AID 1963578)
How it was run: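 With rat liver microsomes and NADPH present (0.5 mg/mL final each), p53RE-bla cells are treated with compound for 16 h at 37 C. LiveBLAzer detection mixture is then applied for 2 h at room temperature in the dark.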

[15] = biological target: 5-hydroxytryptamine receptor 2A (Homo sapiens) (UniProt P28223); experiment: 5-hydroxytryptamine receptor 2A (HTR2A) small molecule agonists, cell-based qHTS assay (AID 1963587); further: nearly all actives have a fitted effect of over 30% in size; further: potency means the concentration at half of the fitted maximal effect
How it was run: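 Kinetic calcium-flux fluorescence (2 min, 1 sec intervals) after compound addition in agonist mode. HTR2A-CHO cells were cultured 18 h, then dye-loaded 1 h at 37 C.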

[16] = biological target: Muscarinic acetylcholine receptor M1 (Homo sapiens) (UniProt P11229); experiment: Cholinergic receptor muscarinic 1 (CHRM1) small molecule agonists, cell-based qHTS assay (AID 1963589); further: nearly all actives have a fitted effect of over 35% in size
How it was run: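 Cells were plated and incubated 18 h at 37 C/5% CO2, loaded with calcium dye for 1 h at 37 C, then treated with compounds in DMSO. Fluorescence was recorded kinetically at 1 sec intervals.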

[17] = biological target: D(2) dopamine receptor (Homo sapiens) (UniProt P14416); experiment: Dopamine D2 receptor (DRD2) small molecule antagonists, cell-based qHTS assay (AID 1963595; active means well fitted inhibition curve with a large enough effect in the signal ratio in the repeat runs, with a control signal flat; the % refers to the signal ratio; further: potency means the concentration at half of the fitted maximal effect)
Chain of D(2) dopamine receptor (Homo sapiens) (P14416 whole entry, looked up): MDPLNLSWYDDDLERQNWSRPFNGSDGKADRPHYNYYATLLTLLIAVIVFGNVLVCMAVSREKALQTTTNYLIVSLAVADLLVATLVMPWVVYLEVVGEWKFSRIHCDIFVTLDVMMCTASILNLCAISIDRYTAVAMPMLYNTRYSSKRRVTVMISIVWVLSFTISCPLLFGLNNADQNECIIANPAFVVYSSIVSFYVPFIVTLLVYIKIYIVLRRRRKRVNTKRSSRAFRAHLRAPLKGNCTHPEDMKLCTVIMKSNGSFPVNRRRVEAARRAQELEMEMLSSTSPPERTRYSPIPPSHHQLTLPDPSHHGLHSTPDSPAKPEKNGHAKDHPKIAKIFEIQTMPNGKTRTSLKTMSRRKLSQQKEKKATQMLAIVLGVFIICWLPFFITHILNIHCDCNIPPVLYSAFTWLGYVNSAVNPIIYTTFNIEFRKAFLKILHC
How it was run: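 HTRF cAMP read-out at 665 and 620 nm emission (340 nm excitation). Antagonist mode: compounds were tested against 12 nM quinpirole in DRD2-HEK293 cells, with 200 nM NKH477 raising cAMP and 0.1 mM Ro20-1724 blocking its breakdown.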

[18] = biological target: Beta-2 adrenergic receptor (Homo sapiens) (UniProt P07550); experiment: Adrenergic beta2 receptor (ADRB2) small molecule agonists, cell-based qHTS assay (AID 1963593);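 further: CHO cells stably overexpressing human ADRB2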
How it was run: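 CHO cells stably over-expressing ADRB2 were plated overnight at 37C, then dosed with compounds plus a stimulation mix containing 100uM IBMX and 25uM Ro-20-1724 for 0.5hr at room temperature. cAMP was measured by HTRF competition, 1hr.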

[19] = biological target: D(2) dopamine receptor (Homo sapiens) (UniProt P14416); experiment: Dopamine D2 receptor (DRD2) small molecule agonists, cell-based qHTS assay (AID 1963594); further: nearly all actives have a fitted effect of over 35% in size
How it was run: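 cAMP accumulation in DRD2-HEK293 cells measured by HTRF after 1 h detection; compounds added 10 min before NKH477 (200nM […]) forskolin-analogue stimulation, 30 min at room temperature, with Ro20-1724 present at 0.1 mM final.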

Structure (SMILES)	Potency [1]	Potency [2]	Potency [3]	Potency [4]	Potency [5]	Potency [6]	Potency [7]	Potency [8]	Potency [9]	Potency [10]	Potency [11]	Potency [12]	Potency [13]	Potency [14]	Potency [15]	Potency [16]	Potency [17]	Potency [18]	Potency [19]
c1coc(Cn2cccc2)c1	inactive	inactive	inactive	inactive	inactive	inactive	inactive	inactive	inactive	inactive	inactive	inactive	30.6 µM (active)						
CC(CN(C)C)CN1c2ccccc2CCc2ccccc21 (stereo unspecified)	inactive	inactive	inactive	inactive	inactive	inactive				inactive				inactive	inactive	inactive			
COc1cc(NC(C)CCCN)c2ncccc2c1 (stereo unspecified)	11.9 µM (active)	inactive	inactive	inactive	inactive	inactive	inactive	inactive			inactive	inactive		inactive			inactive		
CCC1=C[C@@H]2CN(C1)Cc1c([nH]c3ccccc13)[C@@](C(=O)OC)(c1cc3c(cc1OC)N(C)[C@H]1[C@@](O)(C(=O)OC)[C@H](OC(C)=O)[C@]4(CC)C=CCN5CC[C@]31[C@@H]54)C2	0.376 µM (active)	inactive	inactive										inactive				inactive	inactive	inactive
CCOC(=O)COc1ccc2c(c1)CC(NCC(O)c1cccc(Cl)c1)CC2 (stereo unspecified)	inactive	inactive	inactive	inactive	inactive		inactive	inactive	inactive					inactive	31.2 µM (active)	inactive		inactive	
Oc1cccc2c(O)cccc12	27.3 µM (active)	inactive	inactive	inactive		32.4 µM (active)	inactive		inactive	inactive	inactive	inactive		inactive	inactive	inactive	inactive		inactive
C1CCC(C(CC2CCCCN2)C2CCCCC2)CC1 (stereo unspecified)	inactive	inactive	inactive	inactive	inactive	inactive		inactive				29.8 µM (active)		inactive					inactive
Sc1nc2ccccc2s1	68.6 µM (active)	inactive	inactive	inactive	inactive	inactive	inactive	inactive			inactive	inactive	inactive	inactive	inactive	inactive	inactive	inactive	inactive
O=C(/C=C/c1ccccc1)NCCO	inactive	inactive			inactive	inactive	inactive		inactive	inactive	inactive	inactive	inactive		21.3 µM (active)	inactive			inactive
CC(C)=CCNc1ncnc2c1ncn2[C@@H]1O[C@H](CO)[C@@H](O)[C@H]1O	7.5 µM (active)	inactive		inactive		inactive			inactive	inactive	11.9 µM (active)		inactive	inactive	inactive	inactive	9.44 µM (active)		
O=C1OC(=O)c2cc(-c3ccc4c(c3)C(=O)OC4=O)ccc21	48.6 µM (active)	inactive	inactive	inactive		inactive		inactive	inactive		inactive	inactive	inactive	inactive		inactive	inactive	inactive	inactive
OCCCCCO	inactive	inactive	inactive		inactive	inactive	inactive		inactive	inactive	inactive	inactive	inactive		inactive	inactive	inactive	inactive	
CC1=C(/C=C/C(C)=C/C=C/C(C)=C\C=O)C(C)(C)CCC1	64.9 µM (active)	inactive	inactive	inactive			inactive		inactive	inactive			inactive	inactive		inactive	inactive		inactive
CCCCCCOC(=O)c1ccc(O)cc1	19.4 µM (active) and inactive	inactive	inactive	inactive	inactive	inactive	inactive	inactive		inactive			inactive	inactive	inactive	inactive		inactive	inactive
CCC(C)(C)c1cc(O)c(C(C)(C)CC)cc1O	4.86 µM (active)	inactive	inactive		inactive		inactive	inactive		inactive	inactive	inactive	inactive	inactive	4.9 µM (active)	inactive	inactive	inactive	inactive
CCc1ccc(O)c(C(C)(C)C)c1	inactive	inactive	inactive		inactive		inactive	inactive		37.5 µM (active)			inactive	inactive	49 µM (active)	inactive			inactive
CCCCCCOc1ccc(O)cc1	21.7 µM (active)	inactive	inactive		inactive				inactive	inactive					inactive	inactive	48.6 µM (active)		inactive
